Results taken from article PMC4336329 (PLoS ONE, 2015).
In all, about 310,000 compounds went through this assay and about 14,000 (4.5%) showed an effect of 50% or more. The effect is printed as a negative number. For the sample, strong results were picked, then their nearest neighbours and some compounds at random.

Molecular target: human ether-à-go-go-related gene (hERG) potassium channel (human, UniProt Q12809)
Experiment: primary screen, population patch clamp on CHO cells stably expressing hERG; higher = less effect of the substance
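Further: peak tail current of the secondary pulse compared with the same well before compound.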

human ether-à-go-go-related gene (hERG) potassium channel, sequence (Q12809 whole entry, looked up): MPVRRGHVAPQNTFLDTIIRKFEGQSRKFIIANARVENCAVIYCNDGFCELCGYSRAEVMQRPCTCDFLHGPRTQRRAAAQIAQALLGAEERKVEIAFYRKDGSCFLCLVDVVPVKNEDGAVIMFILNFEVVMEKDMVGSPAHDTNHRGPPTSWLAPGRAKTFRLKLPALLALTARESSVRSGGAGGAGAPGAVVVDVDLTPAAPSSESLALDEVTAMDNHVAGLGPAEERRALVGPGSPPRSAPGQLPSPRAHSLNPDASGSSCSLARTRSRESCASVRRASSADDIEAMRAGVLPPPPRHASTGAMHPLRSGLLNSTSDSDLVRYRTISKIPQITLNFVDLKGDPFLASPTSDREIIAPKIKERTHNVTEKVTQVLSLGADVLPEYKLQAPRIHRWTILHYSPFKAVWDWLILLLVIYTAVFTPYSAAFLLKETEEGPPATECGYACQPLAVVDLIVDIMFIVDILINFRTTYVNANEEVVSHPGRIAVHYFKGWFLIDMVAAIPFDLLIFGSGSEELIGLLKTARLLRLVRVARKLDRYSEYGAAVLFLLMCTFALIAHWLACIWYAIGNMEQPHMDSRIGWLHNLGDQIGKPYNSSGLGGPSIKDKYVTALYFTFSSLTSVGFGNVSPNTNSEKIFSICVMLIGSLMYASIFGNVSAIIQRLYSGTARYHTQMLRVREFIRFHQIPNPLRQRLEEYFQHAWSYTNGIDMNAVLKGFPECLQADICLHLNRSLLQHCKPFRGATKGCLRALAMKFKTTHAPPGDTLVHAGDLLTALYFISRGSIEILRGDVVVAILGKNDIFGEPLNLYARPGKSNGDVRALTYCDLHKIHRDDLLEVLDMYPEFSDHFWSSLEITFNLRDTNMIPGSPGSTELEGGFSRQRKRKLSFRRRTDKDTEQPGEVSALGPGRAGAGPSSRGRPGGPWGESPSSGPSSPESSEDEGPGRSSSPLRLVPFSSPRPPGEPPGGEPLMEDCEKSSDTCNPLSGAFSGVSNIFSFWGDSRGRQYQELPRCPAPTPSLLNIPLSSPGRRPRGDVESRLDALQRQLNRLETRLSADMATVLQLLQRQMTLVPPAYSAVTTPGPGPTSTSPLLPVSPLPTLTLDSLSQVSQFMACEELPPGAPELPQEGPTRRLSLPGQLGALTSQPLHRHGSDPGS

First: Cc1ccccc1CN1CCCOCCS1(=O)=O
Second: COc1ccccc1C(CNC(=O)c1cc(S(=O)(=O)N2CCOCC2)ccc1C)N1CCCC1 (stereo not shown)
The “hERG current change (%, negative = inhibition) at 10uM” value of the first is lower: -0.4% for the first, 2.53% for the second.

First: Cn1c2c(c(=O)n1-c1ccccc1)CSCC2
Second: O=S1OCCN1c1ccccc1 (stereo not shown)
The “hERG current change (%, negative = inhibition) at 10uM” value of the first is higher: 16.5% for the first, 10.4% for the second.

First: O=C(NNC(=S)NC(=O)c1cccs1)c1ccc(NC(=O)c2ccccc2)cc1
Second: O=C(Cc1ccccc1)Nc1ccc(NC(=O)c2ccc(Br)cc2)cc1
The “hERG current change (%, negative = inhibition) at 10uM” value of the first is lower: 13.7% for the first, 15.4% for the second.

First: Cl.O=C(O)c1ccc2nc(CO)[nH]c2c1
Second: Cc1ccc2nc(C3CCN(C(=O)NCc4ccccc4)CC3)[nH]c2c1
The “hERG current change (%, negative = inhibition) at 10uM” value of the first is higher: 11.2% for the first, -30% for the second.

Going from `CC(Cc1cccs1)NC(=O)Nc1ccccc1` (stereo not shown) to `COc1ccc(NC(=O)C2Cc3ccccc3O/C2=N\O)cc1` (stereo not shown), the “hERG current change (%, negative = inhibition) at 10uM” value rises from 0.115% to 13.8%.

Compared with `O=C(c1ccc(S(=O)(=O)N2CCOCC2)cc1)N1CCc2ccccc2C1`, `CN(C)S(=O)(=O)c1ccc(C(=O)NCC(=O)N/N=C/c2ccccc2Cl)cc1` is higher in “hERG current change (%, negative = inhibition) at 10uM” value: -4.25% for the first, 5.43% for the second.

Compared with `CCOc1ccccc1N1CCN(Cc2ccc(OC)c(OC)c2OC)CC1`, `COc1ccccc1N1CCN(Cc2ccc(OC)c(OC)c2OC)CC1` is higher in “hERG current change (%, negative = inhibition) at 10uM” value: -51.9% for the first, -35.8% for the second.

Compared with `COc1ccc(CN2CCN(C(C)C(=O)NC(C)c3ccc(F)cc3)CC2)cc1F` (stereo not shown), `CC(NC(=O)C(C)N1CCN(Cc2ccccc2)CC1)c1ccc(F)cc1` (stereo not shown) is higher in “hERG current change (%, negative = inhibition) at 10uM” value: -62% for the first, 5.35% for the second.

Compared with `COc1cc(CN2CCN(c3cccc(C)c3C)CC2)cc(OC)c1O`, `COc1cc(CN2CCN(c3cccc(C)c3C)CC2)cc(Br)c1O` is higher in “hERG current change (%, negative = inhibition) at 10uM” value: -45.4% for the first, -12.6% for the second.

First: COc1ccc(CN2CCN(S(=O)(=O)c3ccc(F)cc3)CC2)cc1OC.O=C(O)C(=O)O
Second: COc1ccc(CN2CCN(Cc3ccccc3F)CC2)cc1OC.O=C(O)C(=O)O
The “hERG current change (%, negative = inhibition) at 10uM” value of the first is higher: 7.33% for the first, -22.6% for the second.

First: COc1cccc(CN2CCN(Cc3cccc(F)c3)CC2)c1.O=C(O)C(=O)O
Second: COc1ccc(CN2CCN(Cc3ccc4ccccc4c3)CC2)cc1OC.O=C(O)C(=O)O
The “hERG current change (%, negative = inhibition) at 10uM” value of the first is higher: -6.47% for the first, -67% for the second.

First: COc1ccc(CN2CCN(c3cccc(C)c3C)CC2)cc1OC
Second: CCOc1ccccc1N1CCN(Cc2cccc(OC)c2OC)CC1
The “hERG current change (%, negative = inhibition) at 10uM” value of the first is lower: -72% for the first, -17% for the second.

First: COc1ccc(CN2CCN(C(C)C(=O)N(C)Cc3cccc(F)c3)CC2)cc1OC.O=C(O)C(=O)O (stereo not shown)
Second: COc1ccccc1N1CCN(Cc2cccc(Br)c2)CC1.O=C(O)C(=O)O
The “hERG current change (%, negative = inhibition) at 10uM” value of the first is lower: -61% for the first, -5.27% for the second.

Compared with `COc1cc(C)c(CN2CCN(C(C)C(=O)NC(C)c3ccccc3)CC2)cc1OC` (stereo not shown), `COc1ccccc1CN1CCN(Cc2ccc3ccccc3c2)CC1.O=C(O)C(=O)O` is lower in “hERG current change (%, negative = inhibition) at 10uM” value: -18.3% for the first, -36.7% for the second.

First: CC(C)S(=O)(=O)C1=NSC2=NC(=O)/C(=C\c3ccc(OC(=O)c4ccco4)cc3)C(=N)N21
Second: COc1ccc(C2=C(Nc3ccc(C)cc3)c3ccccc3C2=O)cc1
The “hERG current change (%, negative = inhibition) at 10uM” value of the first is higher: 12.8% for the first, 3.57% for the second.

First: COc1cc2nc(C(C)(C)C)oc(=O)c2cc1OC
Second: CCC(=O)Nc1cc(-c2cc3ccccc3oc2=O)ccc1OC
The “hERG current change (%, negative = inhibition) at 10uM” value of the first is higher: 10.6% for the first, -29.6% for the second.

First: NC(=O)CC(NC(=O)c1ccccc1)c1ccc(NC2CCCC2)c([N+](=O)[O-])c1 (stereo not shown)
Second: CS(=O)(=O)N(Cc1ccc(C(=O)NN=C2CCCC2)cc1)c1ccccc1
The “hERG current change (%, negative = inhibition) at 10uM” value of the first is lower: 5.39% for the first, 8.63% for the second.

First: Cc1cc(C(=O)OCC(=O)c2ccc(Cl)c([N+](=O)[O-])c2)c2cccc(C)c2n1
Second: COc1cccc(CNC(=O)CSc2nc3ccc(C)cc3[nH]2)c1
The “hERG current change (%, negative = inhibition) at 10uM” value of the first is higher: 6.36% for the first, 6.22% for the second.

Going from `COc1ccccc1N1CCN(Cc2ccccc2)CC1.O=C(O)C(=O)O` to `COc1ccccc1N1CCN(Cc2ccc(Br)cc2)CC1.O=C(O)C(=O)O`, the “hERG current change (%, negative = inhibition) at 10uM” value falls from -7.21% to -70.3%.

Compared with `COc1ccc(CN2C(=O)Cc3c2nc(N)c2c(N)nc(N4CCOCC4)c(C#N)c32)cc1`, `COc1ccccc1-c1cnn2c(N3CCOCC3)cc(C)nc12` is higher in “hERG current change (%, negative = inhibition) at 10uM” value: -36.8% for the first, 23.9% for the second.

Going from `Cc1nnc(SCC(=O)Nc2nccs2)n(N)c1=O` to `CCn1c(SCC(=O)Nc2sc3c(c2C#N)CCCC3)nnc1-c1ccncc1`, the “hERG current change (%, negative = inhibition) at 10uM” value falls from 19.4% to -63.5%.

First: CC1CCCCC1NC(=O)c1ccc(S(=O)(=O)NCC2CCCO2)cc1 (stereo not shown)
Second: CCn1cc(C(=O)N2CCOCC2)c(=O)c2cc(S(=O)(=O)N(C)C3CCCCC3)ccc21
The “hERG current change (%, negative = inhibition) at 10uM” value of the first is lower: -10.7% for the first, 0.899% for the second.

First: Cc1ccc(C)c(S(=O)(=O)N2CCC3(CC2)OCCN3S(=O)(=O)c2cccs2)c1
Second: CCn1cc(C(=O)N2CCCC2)c(=O)c2cc(S(=O)(=O)N3CCC(C)CC3)ccc21
The “hERG current change (%, negative = inhibition) at 10uM” value of the first is lower: 5.64% for the first, 6.02% for the second.

Compared with `CCCc1nc(SCC(=O)c2ccccc2)c2c(=O)n(C)c(=O)n(C)c2n1`, `CCN(CC)C(=O)CSc1ccccc1N` is higher in “hERG current change (%, negative = inhibition) at 10uM” value: -23.5% for the first, 13% for the second.

First: OCCNCCCCOc1ccc(F)cc1
Second: C=CCOc1ccc(/C=C/C(C)=N\O)cc1
The “hERG current change (%, negative = inhibition) at 10uM” value of the first is lower: 4.18% for the first, 4.84% for the second.

Going from `CCCC(=O)Nc1sc2c(c1C#N)CCCCC2` to `CCCC(=O)Nc1sc2c(c1C#N)CCCC2`, the “hERG current change (%, negative = inhibition) at 10uM” value rises from -50.6% to 4.29%.

Compared with `CCC(=O)Nc1sc2c(c1C#N)CCCCC2`, `COCCCn1c(SCC(=O)Nc2sc3c(c2C#N)CCCC3)nnc1-c1ccncc1` is lower in “hERG current change (%, negative = inhibition) at 10uM” value: 0.0585% for the first, -49.4% for the second.

First: CCn1c(SCC(=O)Nc2oc(-c3ccccc3)c(-c3ccccc3)c2C#N)nnc1-c1ccco1
Second: CCn1c(SCC(=O)Nc2oc(-c3ccccc3)c(-c3ccccc3)c2C#N)nnc1-c1ccncc1
The “hERG current change (%, negative = inhibition) at 10uM” value of the first is higher: -30.8% for the first, -68.2% for the second.

Compared with `CCn1c(SCC(=O)Nc2oc(-c3ccccc3)c(-c3ccccc3)c2C#N)nnc1-c1cc(OC)cc(OC)c1`, `N#Cc1c(NC(=O)CSc2nnc(-c3ccncc3)n2CC2CCCO2)sc2c1CCCC2` (stereo not shown) is lower in “hERG current change (%, negative = inhibition) at 10uM” value: -5.33% for the first, -40.7% for the second.

First: O=C(c1ccc(OC2CCN(CCc3ccccc3)CC2)cc1)N1CCCC(CO)C1 (stereo not shown)
Second: COc1ccc(C(=O)NC2CCN(CC(=O)NCc3cccc(OC)c3)CC2)cc1
The “hERG current change (%, negative = inhibition) at 10uM” value of the first is higher: -12.4% for the first, -19.9% for the second.

Compared with `COc1ccc([C@H]2/C=C\CN(S(=O)(=O)c3ccc4ccccc4c3)[C@@H](C)C(=O)N2Cc2ccc(F)cc2)cc1`, `C[C@@H]1CC=C[C@H]2[C@H]1C(=O)N(Cc1ccccc1)[C@H]2c1ccc2ccccc2c1` is lower in “hERG current change (%, negative = inhibition) at 10uM” value: 6.43% for the first, 3.52% for the second.

Compared with `CC1CCCC(C)N1C(=O)CN1C(=O)c2ccccc2S1(=O)=O` (stereo not shown), `CCOC(=O)CNC(=O)CN1CCC(c2nc3ccccc3[nH]2)CC1` is higher in “hERG current change (%, negative = inhibition) at 10uM” value: 3.3% for the first, 13.7% for the second.

Going from `OC1(c2ccc(F)cc2)CN(c2ccccc2)C2=[N+]1CCS2.[Br-]` (stereo not shown) to `OC1(c2ccc(Cl)cc2)CN(c2ccccc2)C2=[N+]1CCS2.[Br-]` (stereo not shown), the “hERG current change (%, negative = inhibition) at 10uM” value falls from -13.9% to -50.4%.

Compared with `OC1(c2ccccc2)CN(c2ccccc2)C2=[N+]1CCS2.[Br-]` (stereo not shown), `Cc1ccc(C2(O)CN(c3ccccc3)C3=[N+]2CCS3)cc1.[Br-]` (stereo not shown) is lower in “hERG current change (%, negative = inhibition) at 10uM” value: -28.1% for the first, -32.6% for the second.

First: Cc1ccc(C2(O)CN(c3ccccc3C)C3=[N+]2CCS3)cc1.[Br-] (stereo not shown)
Second: O=[N+]([O-])c1ccc(C2(O)CN(c3ccccc3)C3=[N+]2CCS3)cc1.[Br-] (stereo not shown)
The “hERG current change (%, negative = inhibition) at 10uM” value of the first is higher: -28.1% for the first, -60.8% for the second.

First: O=P(COCCO)(c1ccccc1)c1ccccc1
Second: CCOc1ccccc1NC(=O)N1CCC(c2nc3ccccc3[nH]2)CC1
The “hERG current change (%, negative = inhibition) at 10uM” value of the first is higher: -4.96% for the first, -23.6% for the second.

First: COc1ccccc1NC(=S)N1CCC(c2nc3cc(C)c(C)cc3[nH]2)CC1
Second: COc1ccccc1NC(=O)N1CCC(c2nc3cc(C)c(C)cc3[nH]2)CC1
The “hERG current change (%, negative = inhibition) at 10uM” value of the first is higher: -21% for the first, -53.3% for the second.

Compared with `CCOc1ccccc1NC(=O)N1CCC(c2nc3ccc(C)cc3[nH]2)CC1`, `COc1ccccc1NC(=O)CN1CCC(c2nc3ccc(C)cc3[nH]2)CC1` is lower in “hERG current change (%, negative = inhibition) at 10uM” value: -55.5% for the first, -57.7% for the second.

Compared with `COc1cccc(CNC(=O)CN2CCC(c3nc4ccc(C)cc4[nH]3)CC2)c1`, `COc1ccccc1NC(=O)CN1CCC(c2nc3ccccc3[nH]2)CC1` is higher in “hERG current change (%, negative = inhibition) at 10uM” value: -68.4% for the first, -43.6% for the second.

First: COc1ccc(NC(=O)N2CCC(c3nc4ccccc4[nH]3)CC2)cc1
Second: CCn1cc(C(=O)N2CCN(c3ccccn3)CC2)c(=O)c2cc(S(=O)(=O)N3CCC(C)CC3)ccc21
The “hERG current change (%, negative = inhibition) at 10uM” value of the first is higher: 9.26% for the first, -55.9% for the second.

First: O=[N+]([O-])c1c(Nc2ccccn2)cc(Cl)c2nonc12
Second: CSCCC1NC(=S)N(Cc2ccccc2)C1=O (stereo not shown)
The “hERG current change (%, negative = inhibition) at 10uM” value of the first is lower: 9.59% for the first, 16.3% for the second.

Going from `CCOC(=O)N1CCN(C(=O)c2cn(CC)c3ccc(S(=O)(=O)N(C)C4CCCCC4)cc3c2=O)CC1` to `CCn1cc(C(=O)N2CCN(c3ccccn3)CC2)c(=O)c2cc(S(=O)(=O)N(C)C3CCCCC3)ccc21`, the “hERG current change (%, negative = inhibition) at 10uM” value falls from -17.3% to -63.1%.

For `CCn1cc(C(=O)N2CCCCC2)c(=O)c2cc(S(=O)(=O)N3CCC(C)CC3)ccc21`, the “hERG current change (%, negative = inhibition) at 10uM” value was -18.4%.
